Active and inactive are the calls of the source.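 The calls were made as follows: active = compound that reduces growth-factor-driven endothelial tube area in a mixed cell culture, no cutoff stated; inactive = the rest.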
Assay: inhibition of endothelial tube formation, primary screen, imaging, VEGF stimulated, CD31 staining, tube area, NPC library (AID 1117340)
Conditions: VEGF-stimulated ADSC/ECFC co-culture, at 10 µM, active compounds read high
With Cc1cc(=O)c2c(O)c3c(O)cc(=O)c4c3c3c(cc(O)c1c23)C(C)(C)C=4O the tube area decrease was 54.9% (active). For CC(C)OC(=O)OCOP(=O)(CO[C@H](C)Cn1cnc2c(N)ncnc21)OCOC(=O)OC(C)C, the tube area decrease was 65.2% (active). With O=C(O)c1ccc(-n2nc(-c3ccccc3O)nc2-c2ccccc2O)cc1 the tube area decrease was 102% (active). For COc1ccc(-c2ccc3cc(C(=O)O)ccc3c2)cc1C12CC3CC(CC(C3)C1)C2, the tube area decrease was 99.5% (active). With COCCCN1CCC(NC(=O)c2cc(Cl)c(N)c3c2OCC3)CC1 the tube area decrease was -8% (inactive). For CCOC(=O)c1c(C)n(C)c2ccc(O)cc12, the tube area decrease was -15.4% (inactive). With NCCCC(N)(C(=O)O)C(F)F (stereo not given) the tube area decrease was -6.3% (inactive). In the case of CN1CCCN=C1/C=C/c1cccs1, the tube area decrease is reported as -9.9% (inactive). With CC(=O)N[C@H]1[C@H]([C@H](O)[C@H](O)CO)OC(C(=O)O)=C[C@@H]1N=C(N)N the tube area decrease was 7.8% (inactive). For O=[N+]([O-])c1cncn1CCN1CCOCC1, the tube area decrease was 13.6% (inactive). With C=CC(=O)Nc1cc2c(Nc3ccc(F)c(Cl)c3)ncnc2cc1OCCCN1CCOCC1 the tube area decrease was 43.3% (active). In the case of Cc1ccc(C(=O)c2cc(O)c(O)c([N+](=O)[O-])c2)cc1, the tube area decrease is reported as 39.4% (inactive). In the case of Cc1nnc(C(=O)NC(C)(C)c2nc(C(=O)NCc3ccc(F)cc3)c(O)c(=O)n2C)o1, the tube area decrease is reported as 13.9% (inactive). For Cc1ccccc1C(=O)Nc1ccc(C(=O)N2CCCC(O)c3cc(Cl)ccc32)c(C)c1 (stereo not given), the tube area decrease was 3.5% (inactive). For COc1ccc2cccc(CCNC(C)=O)c2c1, the tube area decrease was 1% (inactive). For Cc1cc2c(cc1CC(=O)c1sccc1S(=O)(=O)Nc1onc(C)c1Cl)OCO2, the tube area decrease was -20.9% (inactive). In the case of C[C@]12CCC(=O)C=C1[C@@H]1C[C@@H]1[C@H]1[C@@H]3[C@@H]4C[C@@H]4[C@@]4(CCC(=O)O4)[C@@]3(C)CC[C@@H]12, the tube area decrease is reported as 2.8% (inactive). For CCC1=C[C@@H]2CN(C1)Cc1c([nH]c3ccccc13)[C@@](C(=O)OC)(c1cc3c(cc1OC)N(C)[C@H]1[C@@](O)(C(=O)OC)[C@H](OC(C)=O)[C@]4(CC)C=CCN5CC[C@]31[C@@H]54)C2, the tube area decrease was 106% (active). For CC1(C)CCC(C)(C)c2cc(NC(=O)c3ccc(C(=O)O)cc3)ccc21, the tube area decrease was 5.5% (inactive). With Cc1ccc(Nc2nccc(N(C)c3ccc4c(C)n(C)nc4c3)n2)cc1S(N)(=O)=O the tube area decrease was 97.1% (active). With Clc1ccc(C(Cn2ccnc2)OCc2ccc(Sc3ccccc3)cc2)c(Cl)c1 (stereo not given) the tube area decrease was 110% (active). For CNC(=O)c1ccccc1Sc1ccc2c(/C=C/c3ccccn3)n[nH]c2c1, the tube area decrease was 106% (active). With CCOC(=O)c1ccc(C#Cc2ccc3c(c2)C(C)(C)CCS3)nc1 the tube area decrease was -6% (inactive). For CC(=O)OCC(=O)[C@@]12N=C(C)O[C@@H]1C[C@H]1[C@@H]3CCC4=CC(=O)C=C[C@]4(C)[C@H]3[C@@H](O)C[C@@]12C, the tube area decrease was 2.2% (inactive). With O=P(O)(O)C(O)(Cn1ccnc1)P(=O)(O)O the tube area decrease was 8.6% (inactive). For O=c1cc(O)c(Cl)c[nH]1, the tube area decrease was -18.9% (inactive). For Clc1ccc(C(Cn2ccnc2)OCc2c(Cl)cccc2Cl)c(Cl)c1 (stereo not given), the tube area decrease was 107% (active). In the case of CC(C)(C)C(=O)Oc1ccc(S(=O)(=O)Nc2ccccc2C(=O)NCC(=O)O)cc1, the tube area decrease is reported as -2.9% (inactive). For N[C@@H](Cc1c[nH]c2ccc(O)cc12)C(=O)O, the tube area decrease was 1.7% (inactive). In the case of O=C(Nc1ccc(S(=O)(=O)N2CCOCC2)cc1)c1cc(Cl)ccc1NS(=O)(=O)c1ccc(Cl)s1, the tube area decrease is reported as 100% (active). With CCCCN(CCCC)CC(O)c1cc(Cl)cc2c1-c1ccc(Cl)cc1/C2=C/c1ccc(Cl)cc1 (stereo not given) the tube area decrease was 25.1% (inactive). In the case of N#Cc1c(N(CC(=O)O)CC(=O)O)sc(C(=O)O)c1CC(=O)O, the tube area decrease is reported as 0% (inactive). With N=C(N)c1ccc2cc(OC(=O)c3ccc(N=C(N)N)cc3)ccc2c1 the tube area decrease was -18% (inactive). In the case of COC(c1ccccc1)(c1ccccc1)[C@H](Oc1nc(C)cc(C)n1)C(=O)O, the tube area decrease is reported as 10.8% (inactive). For NC(=O)c1ncn([C@@H]2O[C@H](CO)[C@@H](O)[C@H]2O)c1N, the tube area decrease was -6.4% (inactive). In the case of c1cnc2cc3c(cc2n1)C1CNCC3C1, the tube area decrease is reported as 23.1% (inactive). In the case of CC(C(=O)O)c1ccc2c(c1)CC(=O)c1ccccc1S2 (stereo not given), the tube area decrease is reported as 2.5% (inactive). For CN(C)C(=O)COC(=O)Cc1ccc(OC(=O)c2ccc(N=C(N)N)cc2)cc1, the tube area decrease was -11.6% (inactive). With CCCCc1oc2ccc(NS(C)(=O)=O)cc2c1C(=O)c1ccc(OCCCN(CCCC)CCCC)cc1 the tube area decrease was 109% (active). With CC(C)C[C@H](NC(=O)[C@H](CCc1ccccc1)NC(=O)CN1CCOCC1)C(=O)N[C@@H](Cc1ccccc1)C(=O)N[C@@H](CC(C)C)C(=O)[C@@]1(C)CO1 the tube area decrease was 110% (active).
